# Only some compounds are listed: those with a hit (about 11% of all), similar ones and a draw of the others.
# AmpC no deterg: AmpC beta-lactamase inhibition without detergent; Potency, µM (titrated, usually from 57.1 µM), inactives show at the highest dose activity change, negative = inhibition, most hits filed as inhibitors; AmpC nitrocefin hydrolysis, absorbance 480 nm, 0.0001% Triton; AID 485341; actives 0.52% (n = 330,000); P00811;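 note: plate controls were no compound for no effect and no enzyme for full effect; nearly all actives have a fitted effect of over 20% in size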
# Target sequence (P00811 whole entry, looked up): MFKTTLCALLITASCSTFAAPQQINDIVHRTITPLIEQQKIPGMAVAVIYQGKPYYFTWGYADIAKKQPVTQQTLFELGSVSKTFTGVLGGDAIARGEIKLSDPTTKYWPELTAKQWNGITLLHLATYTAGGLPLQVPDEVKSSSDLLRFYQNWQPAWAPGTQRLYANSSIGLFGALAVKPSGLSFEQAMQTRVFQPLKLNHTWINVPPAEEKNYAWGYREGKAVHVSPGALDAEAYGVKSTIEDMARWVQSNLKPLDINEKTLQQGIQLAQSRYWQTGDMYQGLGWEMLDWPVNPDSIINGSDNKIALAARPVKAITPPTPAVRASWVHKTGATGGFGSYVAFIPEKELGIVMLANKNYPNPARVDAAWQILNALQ
#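 AmpC (5.3 nM in the dispensed reagent) in 20 mM phosphate pH 7.0 with 0.01% (detergent screen) or 0.0001% Triton X-100 was preincubated with compounds for 15 min at room temperature. Nitrocefin was then added from an 800 uM solution, and hydrolysis was followed at 480 nm.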
# HCV inh: HCV inhibition; Huh7.5.1 HCVcc-Cre infection, luciferase reporter, 44 h; actives 3.4% (n = 340,000); Potency, µM (titrated, usually from 41.8 µM), without a hit: at the top dose activity change, negative = inhibition, usual class: inhibitors; AID 651820
#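 Luciferase read-out (15 sec integration) after a 15 min room-temperature substrate step quantifies HCVcc-Cre infection. Cells, 1,000 per well, had compound added 4 h post-plating, then virus at ~0.5 moi, and were cultured 44 h.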
# AMA1-RON2 inh: AMA1-RON2 (P. falciparum) interaction inhibition | AlphaScreen AMA1-biotinylated RON2 peptide binding | actives 0.2% (n = 360,000) | Potency, µM (series often up to 58.2 µM), for inactives: top-dose activity change, negative = inhibition, hits mostly inhibitors;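 note: 0% = vehicle wells and -100% = peptide control; nearly all actives have a fitted effect of over 45% in size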
#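 AMA1 (3D7) with his tag at 25 nM final met compounds first, then biotinylated RON2 peptide at 25 nM; detection used donor plus acceptor beads, 10 µg/mL apiece, read by AlphaScreen after 30 min at room temperature.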
# AmpC inh detg: inhibitors of E. coli AmpC beta-lactamase with detergent | P00811 | AmpC hydrolysis of nitrocefin, absorbance 480 nm, 0.01% Triton | Potency, µM (top dose mostly 114 µM), without a hit: top-dose activity change, negative = inhibition, hits mostly inhibitors | actives 0.041% (n = 370,000);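 note: 0% = no-compound wells and -100% = no-enzyme wells; nearly all actives have a fitted effect of over 25% in size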
#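 20 mM phosphate pH 7.0 + 0.01% (detergent screen) or 0.0001% Triton X-100; 5.3 nM AmpC reagent; cpd preinc 15 min RT; nitrocefin (800 uM stock) to start; A480 q20 s × 4 min; Activity was normalised to no-enzyme and no-compound control wells.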
# Pf growth 96h: inhibits malaria parasite growth, 96 h; AID 504834; P. falciparum luciferase reporter growth, 96 h; actives 6.9% (n = 320,000); Potency, µM (titrated, usually from 28.7 µM), without a hit: at the top dose activity change, negative = inhibition, hits mostly inhibitors
#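 Luminescence readout: decreased luciferase signal marks inhibited growth of reporter-expressing P. falciparum in infected red cells (2% hematocrit, 0.05% parasitemia final), exposed to compound two generations (96 h, 37 C, 5% CO2).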
# Pf growth 48h: P. falciparum growth inhibition at 48 hours (one generation); P. falciparum luciferase growth in erythrocytes, 48 h; Potency, µM (highest dose often 28.7 µM), for the others: at the highest dose activity change, negative = inhibition, most hits filed as inhibitors; actives 5.9% (n = 310,000); AID 504832
#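 Erythrocytes infected with P. falciparum carrying an integrated firefly luciferase reporter (2% hematocrit, 0.1% parasitemia final) were exposed to compounds in RPMI 1640 with 0.5% Albumax at 37 C, 5% CO2. Growth inhibition was scored as reduced luminescence.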
# * = called active by the depositor; ? = inconclusive; / = no result given; [ ] = remark or other dose. Calls come from the whole dose curve; as a rule, active = well fitted curve in the direction sought with a large enough effect; inconclusive = small, poorly fitted or top-dose-only effect, or another doubt; inactive = no such curve, though single readings can be large; an effect the other way counts as inactive or inconclusive. Unless noted, % is set by controls: 0 for no effect and ±100 for the full control effect; potency is the fitted concentration of half-maximal effect.
SMILES,AmpC no deterg,HCV inh,AMA1-RON2 inh,AmpC inh detg,Pf growth 96h,Pf growth 48h
OC(Cn1ccnc1)c1ccc(Cl)cc1Cl (stereo unspecified),-9%,9%,-12%,-11%,9.3µM*,10µM*
CC(=O)Nc1ccc(CN2CCCCCC2)cc1,-6%,10%,12%,?,0%,13%
CCOC(=O)c1noc2ncnc(N3CCN(c4cccc(Cl)c4)CC3)c12,/,/,/,23%,/,/
CS(=O)(=O)c1ccc([C@H](O)[C@H](CO)NC(=O)C(Cl)Cl)cc1,/,/,/,/,?,-18%[12.8 µM]
COc1ccc(S(=O)(=O)N2CCCCC2)cc1NC(=O)Cc1sc(C)nc1-c1ccc(F)cc1,39%,?,-13%,233%,?,12µM*
COc1ccc(S(=O)(=O)c2c(Nc3ccc(C)cc3)sc(C(=O)c3ccc4c(c3)OCO4)c2N)cc1,/,/,/,16%,/,/
CCOc1ccc2ccccc2c1CNCCc1ccc(S(N)(=O)=O)cc1,-22%,4%,6%,?,?,12µM*
CCC1CN(C(=O)N2CCC(C(=O)NCc3ccc(C)o3)CC2)c2ccccc2O1 (stereo unspecified),35%,-27%,-15%,-2%,9.3µM*,-4%
Cc1ccc(C)c(C(C)NC(=S)NCc2ccc(F)cc2)c1 (stereo unspecified),10%,?,10%,20%,33%,3.3µM*
CN(C)C=NC(=O)c1cc2c(n(-c3ccccc3)c1=O)CC(C)(C)CC2=O,/,/,/,1%,/,/
CCOC(=O)N1CCN(C(=O)c2cn(C)c3ccc(S(=O)(=O)N4CCOCC4)cc3c2=O)CC1,5%,-15%,-1%,3%,12µM*,9%
CCc1ccc2occ(CC(=O)Nc3sc4c(c3C(=O)NCCOC)CCCC4)c2c1,/,/,/,-2%,/,/
CCOc1ccccc1NC(=O)N1CCCC(c2nc3c(nnn3Cc3ccc(C)cc3)c(=O)[nH]2)C1 (stereo unspecified),-7%,-6%,13%,-9%,0%,4.1µM*
CCOC(=O)N1CCN(C(=O)C2CCN(S(=O)(=O)c3ccc(C)cc3)CC2)CC1,46%,-9%,-16%,1%,/,-16%
CCOC(=O)Cn1c(=O)oc2cc(S(=O)(=O)N3CCN(c4cccc(C)c4C)CC3)ccc21,/,/,/,3%,/,/
COc1ccc(Cl)cc1C(=O)Nc1ccc(S(=O)(=O)N2CCCC2)cc1,0%,11%,4%,0%,/,40%
CCOC(=O)CC(=O)CSc1nc2ccccc2c(=O)n1CCc1ccccc1,/,/,/,-2%,/,/
Cc1ccccc1O,0%,6%,18%,/,/,/
COc1ccc(-c2nc(C)c(CCNC(=O)c3ccc(F)c(F)c3)s2)cc1,/,/,/,-2%,/,/
Cc1cc(C[n+]2cc(Br)ccc2N)c2ncccc2c1,-15%,?,-4%,-6%,13µM*,9.3µM*
Cc1ccccc1CNC(=O)C1=Cc2ccccc2OC1,/,/,/,3%,/,/
COc1ccc(NS(=O)(=O)c2cccc3cccnc23)cc1Cl,-41%,-22%,23%,-5%,0.93µM*,?
O=C(CCl)c1ccc(Oc2ccc(C(=O)CCl)cc2)cc1,/,/,/,/,-8%,?
CNC(=O)c1ccsc1NC(=O)c1sc2ccccc2c1Cl,-21%,11µM*,-3%,-10%,113%,105%
COc1ccc2cc(CO)n(C)c2c1,-5%,?,-5%,-6%,?,12µM*
SMILES,AmpC no deterg,HCV inh,AMA1-RON2 inh,AmpC inh detg,Pf growth 96h,Pf growth 48h
O=C(/C=C/c1ccc(Cl)c([N+](=O)[O-])c1)Nc1cccc(NC(=O)c2ccco2)c1,-29%,-26%,-9%,0%,?,12µM*
O=C(CSc1nnc(Cn2nnc3ccccc32)o1)N(Cc1ccc(Cl)cc1)c1ccccc1,-13%,6.3µM*,-2%,?,/,10µM*
CNc1nc(-c2ccccn2)nnc1-c1ccccc1,5%,?,-11%,-2%,?,/
N#C/C(=C/c1cn(-c2ccccc2)nc1-c1cccc(OCc2ccccc2)c1)C(=O)NCCCn1ccnc1,76%,?,37%,-8%,2.1µM*,4.7µM*
O=c1c2oc3ccccc3c2n(Cc2ccc(Cl)cc2)c(=O)n1Cc1ccc2c(c1)OCO2,/,/,/,-2%,/,/
CCn1c(=O)c(C(=O)NCc2ccc(F)cc2)c(O)c2ccccc21,-18%,?,7%,-1%,12µM*,-3%
CCCC(=O)N1CCN(c2ccc(NC(=O)c3cccs3)cc2Cl)CC1,-9%,22%,13%,1%,126%,?
Cc1ccc(-n2c(-c3ccccc3)n[nH]c2=S)c(C)c1,-19%,17%,79%,?,13µM*,-13%
O=C1CN(C(=O)c2ccc(S(=O)(=O)N3CCCC3)cc2)C(c2ccc(F)cc2)c2cc(F)ccc2N1 (stereo unspecified),/,/,/,2%,/,/
CCc1oc2ccccc2c1C(=O)c1cc(I)c(O)c(I)c1,/,/,/,/,1.9µM*,-15%
Cc1nc2c(c(C)c1CCC(=O)N1CCN(c3ccccc3)CC1)c(=O)n(C)c(=O)n2C,/,/,/,-2%,/,/
COc1ccc(C2Nc3cccc4cccc(c34)N2)cc1Br,-22%,-29%,-8%,-11%,?,10µM*
C=CCSc1nc2ccccc2c(=O)n1Cc1ccccc1,-23%,-12%,-12%,-12%,84%,12µM*
COc1ccccc1OCc1nc2ccccc2[nH]1,-18%,-10%,7%,-15%,/,164%
